# Source: PubChem BioAssay (NCI)
# About 79,000 compounds went through this panel and 15% of them were active in at least one assay; those are over-represented in the sample as a whole. Values without a mark were called inactive. Active and inactive are the calls of the source. Rule as the data show it: active = growth inhibition above about 70%; inactive = the rest.
# Columns and labels:
# [1] = NCI Yeast Anticancer Drug Screen. Data for the rad52 strain (AID 147);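 also: 0% = growth of vehicle-treated control cultures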; conditions: S. cerevisiae rad52 mutant growth inhibition, hits give high values
# Procedure, shortened: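 Vehicle-treated cultures served as the reference for growth inhibition of compound-exposed yeast bearing a DNA repair mutation.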
# [2] = NCI Yeast Anticancer Drug Screen. Data for the wt1 strain (AID 149);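 also: 0% = growth of vehicle-treated wt1 cultures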; conditions: S. cerevisiae wt1 strain (SPY 50644) growth inhibition, hits give high values
# Procedure, shortened: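 Readout: yeast growth inhibition, normalised to vehicle controls, in the wt1 strain exposed to test compounds.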
# [3] = NCI Yeast Anticancer Drug Screen. Data for the rad50EPP+ strain (AID 151);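 also: 0% = growth of vehicle-treated control cultures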; conditions: S. cerevisiae rad50 mutant strain, hits give high values
# Procedure, shortened: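 In this screen, rad50EPP+ yeast were exposed to compounds. Growth inhibition was scored against vehicle-treated controls.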
# [4] = NCI Yeast Anticancer Drug Screen. Data for the rad50 strain (AID 155);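 also: 0% = growth of vehicle-only cultures of the same strain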; conditions: S. cerevisiae rad50 strain growth inhibition, hits give high values
# Procedure, shortened: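 Compounds were tested on a yeast strain with an engineered DNA damage repair alteration; the reported value is growth inhibition normalised to vehicle treatment.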
# [5] = NCI Yeast Anticancer Drug Screen. Data for the mec2-1 strain (AID 157); conditions: S. cerevisiae mec2-1 strain, hits give high values
# Procedure, shortened: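 Vehicle-treated cultures served as reference for growth inhibition of compound-exposed mec2-1 yeast.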
# [6] = NCI Yeast Anticancer Drug Screen. Data for the rad14 strain (AID 159);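 also: 0% = growth of vehicle-treated control cultures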; conditions: S. cerevisiae rad14 strain growth inhibition, hits give high values
# Procedure, shortened: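 Compound-treated yeast with a defined DNA-repair lesion; growth inhibition normalised to vehicle-treated cultures.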
# [7] = NCI Yeast Anticancer Drug Screen. Data for the sgs1 mgt1 strain (AID 161);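 also: 0% = growth of cultures given vehicle only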; conditions: S. cerevisiae sgs1 mgt1 strain, hits give high values
# Procedure, shortened: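 Genetically altered yeast, compound exposure, growth inhibition relative to vehicle.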
# [8] = NCI Yeast Anticancer Drug Screen. Data for the CLN2oe strain (AID 163);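 also: 0% = growth of vehicle-only control cultures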; conditions: S. cerevisiae CLN2oe strain, hits give high values
# Procedure, shortened: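 Inhibition relative to vehicle-treated yeast is reported. Cells: strain with genetic alteration in cell-cycle control, grown with compound.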
# [9] = NCI Yeast Anticancer Drug Screen. Data for the cln2 rad14 strain (AID 165);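 also: 0% = growth equal to vehicle treated cultures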; conditions: S. cerevisiae cln2 rad14 strain, hits give high values
# Procedure, shortened: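 Each compound was tested on cln2 rad14 yeast. Inhibition of growth was calculated against vehicle-exposed controls.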
# [10] = NCI Yeast Anticancer Drug Screen. Data for the bub3 strain (AID 167); conditions: S. cerevisiae bub3 mutant strain, hits give high values
# Procedure, shortened: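 Growth of a checkpoint-deficient yeast mutant is measured after compound exposure. Values represent inhibition relative to vehicle.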
# [11] = NCI Yeast Anticancer Drug Screen. Data for the wt2 strain (AID 169);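 also: 0% = growth of vehicle-treated yeast cultures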; conditions: S. cerevisiae wt2 strain growth inhibition, hits give high values
# Procedure, shortened: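 Inhibition of yeast growth was determined after compound treatment, normalised to controls receiving only vehicle.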
# [12] = NCI Yeast Anticancer Drug Screen. Data for the mlh1 strain (AID 171);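 also: 0% = growth of vehicle-treated control cultures of the same strain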; conditions: S. cerevisiae mlh1 strain growth inhibition, hits give high values
# Procedure, shortened: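 Vehicle-normalised growth inhibition of a repair- or checkpoint-altered yeast strain following compound treatment.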
# [13] = NCI Yeast Anticancer Drug Screen. Data for the sgs1 strain (AID 173);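 also: 0% = growth of vehicle-only control cultures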; conditions: S. cerevisiae sgs1 mutant, hits give high values
# Procedure, shortened: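 Screen format: yeast with repair or checkpoint alterations, compound exposure, growth read relative to vehicle.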
# [14] = NCI Yeast Anticancer Drug Screen. Data for the mlh1 rad18 strain (AID 175); conditions: S. cerevisiae mlh1 rad18 strain growth inhibition, hits give high values
# Procedure, shortened: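 Vehicle-treated cultures served as the reference for growth inhibition in a yeast strain carrying DNA damage repair alterations exposed to each compound.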
# [15] = NCI Yeast Anticancer Drug Screen. Data for the rad18 strain (AID 177); conditions: S. cerevisiae rad18 mutant growth inhibition, hits give high values
# Procedure, shortened: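 Test articles were incubated with altered yeast defective in DNA damage repair. Results are given as inhibition of growth versus vehicle.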
# [16] = at 5.0 µM (retest, dose inferred, filed as 0.5)
# [17] = at 50.0 µM (retest, dose inferred, filed as 5.0)
compound,measurement,setting,value
O=C(N/N=C/c1ccc2c(c1)CCC2)c1ccccc1[N+](=O)[O-],growth inhibition,[1]; at 1.2 µM,-18%
same,growth inhibition,[1]; at 3.7 µM,-15%
same,growth inhibition,[1]; at 11.0 µM,-3%
same,growth inhibition,[1]; at 33.0 µM,-1%
same,growth inhibition,[1]; at 100.0 µM,95% (active)
same,growth inhibition,[2]; at 1.2 µM,-17%
same,growth inhibition,[2]; at 3.7 µM,-7%
same,growth inhibition,[2]; at 11.0 µM,-21%
same,growth inhibition,[2]; at 33.0 µM,-16%
same,growth inhibition,[2]; at 100.0 µM,96% (active)
same,growth inhibition,[3]; at 1.2 µM,8%
same,growth inhibition,[3]; at 3.7 µM,15%
same,growth inhibition,[3]; at 11.0 µM,21%
same,growth inhibition,[3]; at 33.0 µM,0%
same,growth inhibition,[3]; at 100.0 µM,23%
same,growth inhibition,[4]; at 1.2 µM,5%
same,growth inhibition,[4]; at 3.7 µM,26%
same,growth inhibition,[4]; [16],62%
same,growth inhibition,[4]; at 11.0 µM,35%
same,growth inhibition,[4]; at 33.0 µM,18%
same,growth inhibition,[4]; [17],98% (active)
same,growth inhibition,[4]; at 50.0 µM,88.4% (active)
same,growth inhibition,[4]; at 100.0 µM,94% (active)
same,growth inhibition,[5]; at 1.2 µM,0%
same,growth inhibition,[5]; at 3.7 µM,-10%
same,growth inhibition,[5]; [16],70% (active)
same,growth inhibition,[5]; at 11.0 µM,-9%
same,growth inhibition,[5]; at 33.0 µM,7%
same,growth inhibition,[5]; [17],99% (active)
same,growth inhibition,[5]; at 50.0 µM,71.2% (active)
same,growth inhibition,[5]; at 100.0 µM,94% (active)
same,growth inhibition,[6]; at 1.2 µM,-10%
same,growth inhibition,[6]; at 3.7 µM,-8%
same,growth inhibition,[6]; at 11.0 µM,2%
same,growth inhibition,[6]; at 33.0 µM,6%
same,growth inhibition,[6]; at 100.0 µM,95% (active)
same,growth inhibition,[7]; [16],-13%
same,growth inhibition,[7]; [17],53%
same,growth inhibition,[8]; at 1.2 µM,-3%
same,growth inhibition,[8]; at 3.7 µM,-5%
same,growth inhibition,[8]; at 11.0 µM,21%
same,growth inhibition,[8]; at 33.0 µM,18%
same,growth inhibition,[8]; at 100.0 µM,94% (active)
same,growth inhibition,[9]; [16],71% (active)
same,growth inhibition,[9]; [17],70% (active)
same,growth inhibition,[10]; at 1.2 µM,5%
same,growth inhibition,[10]; at 3.7 µM,19%
same,growth inhibition,[10]; [16],34%
same,growth inhibition,[10]; at 11.0 µM,23%
same,growth inhibition,[10]; at 33.0 µM,33%
same,growth inhibition,[10]; [17],49%
same,growth inhibition,[10]; at 100.0 µM,96% (active)
same,growth inhibition,[11]; at 1.2 µM,16%
same,growth inhibition,[11]; at 3.7 µM,12%
same,growth inhibition,[11]; at 11.0 µM,12%
same,growth inhibition,[11]; at 33.0 µM,37%
same,growth inhibition,[11]; at 100.0 µM,97% (active)
same,growth inhibition,[12]; at 1.2 µM,-19%
same,growth inhibition,[12]; at 3.7 µM,-20%
same,growth inhibition,[12]; at 11.0 µM,-43%
same,growth inhibition,[12]; at 33.0 µM,18%
same,growth inhibition,[12]; at 100.0 µM,95% (active)
same,growth inhibition,[13]; at 1.2 µM,15%
same,growth inhibition,[13]; at 3.7 µM,23%
same,growth inhibition,[13]; at 11.0 µM,30%
same,growth inhibition,[13]; at 33.0 µM,42%
same,growth inhibition,[13]; at 100.0 µM,96% (active)
same,growth inhibition,[14]; [16],36%
same,growth inhibition,[14]; [17],99% (active)
same,growth inhibition,[14]; at 50.0 µM,81.7% (active)
Cc1cc(NCCCN(C)C)c2ccc3c(ccc4c(NCCCN(C)C)cc(C)nc43)c2n1,growth inhibition,[1]; at 1.2 µM,6%
same,growth inhibition,[1]; at 3.7 µM,21%
same,growth inhibition,[1]; at 11.0 µM,17%
same,growth inhibition,[1]; at 33.0 µM,19%
same,growth inhibition,[1]; at 100.0 µM,47%
same,growth inhibition,[2]; at 1.2 µM,22%
same,growth inhibition,[2]; at 3.7 µM,18%
same,growth inhibition,[2]; at 11.0 µM,15%
same,growth inhibition,[2]; at 33.0 µM,9%
same,growth inhibition,[2]; at 100.0 µM,27%
same,growth inhibition,[3]; at 1.2 µM,6%
same,growth inhibition,[3]; at 3.7 µM,6%
same,growth inhibition,[3]; at 11.0 µM,11%
same,growth inhibition,[3]; at 33.0 µM,-26%
same,growth inhibition,[3]; at 100.0 µM,22%
same,growth inhibition,[4]; at 1.2 µM,21%
same,growth inhibition,[4]; at 3.7 µM,17%
same,growth inhibition,[4]; [16],11%
same,growth inhibition,[4]; at 11.0 µM,17%
same,growth inhibition,[4]; at 33.0 µM,21%
same,growth inhibition,[4]; [17],90% (active)
same,growth inhibition,[4]; at 50.0 µM,55.9%
same,growth inhibition,[4]; at 100.0 µM,59%
same,growth inhibition,[5]; at 1.2 µM,7%
same,growth inhibition,[5]; at 3.7 µM,15%
same,growth inhibition,[5]; [16],5%
same,growth inhibition,[5]; at 11.0 µM,11%
same,growth inhibition,[5]; at 33.0 µM,12%
same,growth inhibition,[5]; [17],31%
same,growth inhibition,[5]; at 50.0 µM,25.6%
same,growth inhibition,[5]; at 100.0 µM,35%
same,growth inhibition,[6]; at 1.2 µM,2%
same,growth inhibition,[6]; at 3.7 µM,3%
same,growth inhibition,[6]; at 11.0 µM,15%
same,growth inhibition,[6]; at 33.0 µM,22%
same,growth inhibition,[6]; at 100.0 µM,58%
same,growth inhibition,[7]; [16],7%
same,growth inhibition,[7]; [17],81% (active)
same,growth inhibition,[7]; at 50.0 µM,18.6%
same,growth inhibition,[8]; at 1.2 µM,-7%
same,growth inhibition,[8]; at 3.7 µM,-4%
same,growth inhibition,[8]; at 11.0 µM,-1%
same,growth inhibition,[8]; at 33.0 µM,17%
same,growth inhibition,[8]; at 100.0 µM,52%
same,growth inhibition,[9]; [16],8%
same,growth inhibition,[9]; [17],57%
same,growth inhibition,[9]; at 50.0 µM,19.1%
same,growth inhibition,[10]; at 1.2 µM,1%
same,growth inhibition,[10]; at 3.7 µM,11%
same,growth inhibition,[10]; [16],1%
same,growth inhibition,[10]; at 11.0 µM,9%
same,growth inhibition,[10]; at 33.0 µM,5%
same,growth inhibition,[10]; [17],31%
same,growth inhibition,[10]; at 50.0 µM,11.3%
same,growth inhibition,[10]; at 100.0 µM,22%
same,growth inhibition,[11]; at 1.2 µM,-57%
same,growth inhibition,[11]; at 3.7 µM,-39%
same,growth inhibition,[11]; at 11.0 µM,-63%
same,growth inhibition,[11]; at 33.0 µM,-40%
same,growth inhibition,[11]; at 100.0 µM,25%
same,growth inhibition,[12]; at 1.2 µM,15%
same,growth inhibition,[12]; at 3.7 µM,18%
same,growth inhibition,[12]; at 11.0 µM,23%
same,growth inhibition,[12]; at 33.0 µM,25%
same,growth inhibition,[12]; at 100.0 µM,37%
same,growth inhibition,[13]; at 1.2 µM,3%
same,growth inhibition,[13]; at 3.7 µM,10%
same,growth inhibition,[13]; at 11.0 µM,7%
same,growth inhibition,[13]; at 33.0 µM,8%
same,growth inhibition,[13]; at 100.0 µM,46%
same,growth inhibition,[14]; [16],10%
same,growth inhibition,[14]; [17],85% (active)
same,growth inhibition,[14]; at 50.0 µM,9.8%
same,growth inhibition,[15]; at 1.2 µM,10%
same,growth inhibition,[15]; at 3.7 µM,4%
same,growth inhibition,[15]; at 11.0 µM,2%
same,growth inhibition,[15]; at 33.0 µM,-8%
same,growth inhibition,[15]; at 100.0 µM,34%
